Columns and labels:
Experiment in all cases: DAPPL (digital affinity profiling via proximity ligation, sequencing); 10 mM Tris-HCl pH 7.5, 50 mM NaCl, 1 mM DTT, 4% glycerol, room temperature, 30 min; GST-TFs on glutathione beads, 16-mer random dsDNA library, 0.1% formaldehyde crosslink after washing; high values mean tight binding
FLI1 = target: T1, FLI1 (Homo sapiens, UniProt Q01543 1-452); details: protein: recombinant; tags: N-terminal GST; dsDNA, one strand shown
T1 sequence: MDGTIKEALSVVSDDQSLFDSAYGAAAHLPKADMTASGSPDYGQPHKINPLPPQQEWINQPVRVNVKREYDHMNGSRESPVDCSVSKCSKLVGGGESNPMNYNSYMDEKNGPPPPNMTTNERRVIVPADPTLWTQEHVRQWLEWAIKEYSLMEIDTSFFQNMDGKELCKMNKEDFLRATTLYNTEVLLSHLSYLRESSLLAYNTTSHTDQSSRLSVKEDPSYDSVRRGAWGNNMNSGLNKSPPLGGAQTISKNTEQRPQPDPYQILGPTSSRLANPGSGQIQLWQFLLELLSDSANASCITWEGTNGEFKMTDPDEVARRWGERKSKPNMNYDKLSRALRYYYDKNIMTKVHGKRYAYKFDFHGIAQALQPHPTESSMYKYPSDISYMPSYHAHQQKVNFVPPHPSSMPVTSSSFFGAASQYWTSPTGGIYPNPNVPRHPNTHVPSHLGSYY
Summary of the method: (§1)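 A tag-only sample was pooled with DNA-barcoded human transcription factors that had been expressed in yeast as GST fusions and captured on glutathione beads. The pools were incubated for 30 min at room temperature with 200 nmole of a random double-stranded 16-mer DNA library in Tris/NaCl/DTT/glycerol buffer, then washed, crosslinked with 0.1% formaldehyde, proximity-ligated (BsaI/T4 ligase, 1 h, 37 °C), PCR-amplified and sequenced on an Illumina NextSeq500. Binding signal is each hexamer's read frequency for a factor divided by its frequency for the tag-only sample.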

ELK1 = target: T2, ELK1 (Homo sapiens, UniProt P19419 1-428); details: protein: recombinant; tags: N-terminal GST; dsDNA, one strand shown
T2 sequence: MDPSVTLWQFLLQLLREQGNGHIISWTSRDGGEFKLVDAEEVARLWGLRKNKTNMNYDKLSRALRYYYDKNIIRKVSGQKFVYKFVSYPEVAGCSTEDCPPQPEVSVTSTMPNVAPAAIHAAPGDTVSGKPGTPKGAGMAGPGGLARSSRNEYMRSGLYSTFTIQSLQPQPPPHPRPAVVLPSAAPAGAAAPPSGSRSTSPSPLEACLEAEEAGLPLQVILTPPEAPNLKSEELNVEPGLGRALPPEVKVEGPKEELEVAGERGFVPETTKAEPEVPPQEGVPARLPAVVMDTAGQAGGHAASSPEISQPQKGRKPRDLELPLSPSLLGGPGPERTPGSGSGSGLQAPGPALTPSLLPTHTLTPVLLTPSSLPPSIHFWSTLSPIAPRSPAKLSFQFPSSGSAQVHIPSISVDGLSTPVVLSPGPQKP
Summary of the method: as §1

GABPA = target: T3, GABPA (Homo sapiens, UniProt Q06546 1-454); details: protein: recombinant; tags: N-terminal GST; dsDNA, one strand shown
T3 sequence: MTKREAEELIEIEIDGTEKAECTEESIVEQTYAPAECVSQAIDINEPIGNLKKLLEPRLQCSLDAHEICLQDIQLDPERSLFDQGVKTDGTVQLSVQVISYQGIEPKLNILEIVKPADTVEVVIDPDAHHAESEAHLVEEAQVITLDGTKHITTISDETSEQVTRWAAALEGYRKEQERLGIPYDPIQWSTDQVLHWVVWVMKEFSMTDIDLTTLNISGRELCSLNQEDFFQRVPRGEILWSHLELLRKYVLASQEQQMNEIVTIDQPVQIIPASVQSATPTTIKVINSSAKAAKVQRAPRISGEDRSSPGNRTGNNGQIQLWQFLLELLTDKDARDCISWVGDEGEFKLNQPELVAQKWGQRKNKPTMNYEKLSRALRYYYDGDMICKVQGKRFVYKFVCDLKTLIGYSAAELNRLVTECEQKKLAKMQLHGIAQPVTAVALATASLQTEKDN
Summary of the method: as §1

ERG = target: T4, ERG (Homo sapiens, UniProt P11308 1-479); details: protein: recombinant; tags: N-terminal GST; dsDNA, one strand shown
T4 sequence: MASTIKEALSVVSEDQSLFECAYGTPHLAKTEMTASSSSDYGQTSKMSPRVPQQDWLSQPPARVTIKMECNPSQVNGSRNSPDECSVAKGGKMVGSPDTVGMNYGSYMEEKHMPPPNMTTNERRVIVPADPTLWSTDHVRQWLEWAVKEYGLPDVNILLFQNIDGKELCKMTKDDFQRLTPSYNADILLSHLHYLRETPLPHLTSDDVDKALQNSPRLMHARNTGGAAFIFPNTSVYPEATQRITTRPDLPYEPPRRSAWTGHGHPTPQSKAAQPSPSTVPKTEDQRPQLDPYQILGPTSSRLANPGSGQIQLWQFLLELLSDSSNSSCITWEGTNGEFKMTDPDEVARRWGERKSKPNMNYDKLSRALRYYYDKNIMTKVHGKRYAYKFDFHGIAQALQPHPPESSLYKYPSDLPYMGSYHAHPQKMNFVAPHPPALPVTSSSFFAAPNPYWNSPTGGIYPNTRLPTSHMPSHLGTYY
Summary of the method: as §1

ELF1 = ELF1 (Homo sapiens, UniProt P32519 1-619); details: protein: recombinant; tags: N-terminal GST; dsDNA, one strand shown
Chain of ELF1 (P32519 whole entry): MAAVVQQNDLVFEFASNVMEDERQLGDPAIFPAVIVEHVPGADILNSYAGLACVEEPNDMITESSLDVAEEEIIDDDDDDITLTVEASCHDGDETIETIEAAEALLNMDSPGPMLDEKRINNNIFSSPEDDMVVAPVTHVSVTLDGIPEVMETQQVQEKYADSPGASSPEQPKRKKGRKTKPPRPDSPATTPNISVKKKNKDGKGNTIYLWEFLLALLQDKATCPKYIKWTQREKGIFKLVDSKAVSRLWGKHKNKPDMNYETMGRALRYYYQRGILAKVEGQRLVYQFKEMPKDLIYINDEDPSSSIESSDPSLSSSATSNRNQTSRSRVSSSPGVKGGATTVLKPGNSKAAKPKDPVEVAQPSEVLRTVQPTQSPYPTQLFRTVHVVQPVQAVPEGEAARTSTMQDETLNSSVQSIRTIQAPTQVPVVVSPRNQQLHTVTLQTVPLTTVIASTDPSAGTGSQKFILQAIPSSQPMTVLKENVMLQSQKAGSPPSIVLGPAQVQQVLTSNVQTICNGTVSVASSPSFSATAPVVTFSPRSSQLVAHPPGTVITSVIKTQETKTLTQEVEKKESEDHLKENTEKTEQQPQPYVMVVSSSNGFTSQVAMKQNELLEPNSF
Summary of the method: as §1

EHF = target: T5, EHF (Homo sapiens, UniProt Q9NZC4 1-300); details: protein: recombinant; tags: N-terminal GST; dsDNA, one strand shown
T5 sequence: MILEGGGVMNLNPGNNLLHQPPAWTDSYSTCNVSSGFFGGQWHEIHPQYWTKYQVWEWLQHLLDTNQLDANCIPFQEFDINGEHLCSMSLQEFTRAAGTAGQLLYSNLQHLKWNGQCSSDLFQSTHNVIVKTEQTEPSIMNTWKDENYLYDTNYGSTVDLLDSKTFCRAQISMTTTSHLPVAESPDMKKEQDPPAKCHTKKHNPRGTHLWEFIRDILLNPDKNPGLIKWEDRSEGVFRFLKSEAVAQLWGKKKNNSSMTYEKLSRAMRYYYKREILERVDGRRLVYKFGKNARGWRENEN
Summary of the method: as §1

SPI1 = SPI1 (Homo sapiens, UniProt P17947 1-270); details: protein: recombinant; tags: N-terminal GST; dsDNA, one strand shown
Summary of the method: as §1

SPIB = SPIB (Homo sapiens, UniProt Q01892 1-262); details: protein: recombinant; tags: N-terminal GST; dsDNA, one strand shown
Chain of SPIB (Q01892 whole entry): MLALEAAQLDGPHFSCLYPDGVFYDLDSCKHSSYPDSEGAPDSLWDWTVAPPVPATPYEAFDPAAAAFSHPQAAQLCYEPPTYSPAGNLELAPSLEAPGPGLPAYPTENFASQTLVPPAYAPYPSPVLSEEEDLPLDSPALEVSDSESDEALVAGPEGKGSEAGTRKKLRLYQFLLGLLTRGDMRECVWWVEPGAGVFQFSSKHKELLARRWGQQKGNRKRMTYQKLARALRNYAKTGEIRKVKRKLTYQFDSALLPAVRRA
Summary of the method: as §1

ELK3 = target: T6, ELK3 (Homo sapiens, UniProt P41970 1-407); details: protein: recombinant; tags: N-terminal GST; dsDNA, one strand shown
T6 sequence: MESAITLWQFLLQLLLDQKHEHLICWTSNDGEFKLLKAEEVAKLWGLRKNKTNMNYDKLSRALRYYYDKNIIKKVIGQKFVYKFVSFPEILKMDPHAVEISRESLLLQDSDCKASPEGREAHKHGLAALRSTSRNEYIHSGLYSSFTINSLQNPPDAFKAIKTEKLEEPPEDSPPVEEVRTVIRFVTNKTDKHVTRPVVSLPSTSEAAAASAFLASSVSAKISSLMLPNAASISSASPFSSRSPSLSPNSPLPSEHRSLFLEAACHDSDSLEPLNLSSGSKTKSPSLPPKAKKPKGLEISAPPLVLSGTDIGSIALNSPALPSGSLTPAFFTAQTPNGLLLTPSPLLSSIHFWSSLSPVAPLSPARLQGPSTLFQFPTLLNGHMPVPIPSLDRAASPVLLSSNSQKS
Summary of the method: as §1

FEV = target: T7, FEV (Homo sapiens, UniProt Q99581 1-238); details: protein: recombinant; tags: N-terminal GST; dsDNA, one strand shown
T7 sequence: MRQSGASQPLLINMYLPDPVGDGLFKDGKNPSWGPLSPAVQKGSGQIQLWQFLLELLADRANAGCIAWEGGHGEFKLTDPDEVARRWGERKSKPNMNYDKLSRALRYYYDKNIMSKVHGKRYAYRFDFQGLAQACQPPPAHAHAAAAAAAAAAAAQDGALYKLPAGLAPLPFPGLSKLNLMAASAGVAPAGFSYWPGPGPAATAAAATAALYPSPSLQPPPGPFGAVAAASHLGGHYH
Summary of the method: as §1

ETV5 = ETV5 (Homo sapiens, UniProt P41161 1-510); details: protein: recombinant; tags: N-terminal GST; dsDNA, one strand shown
Chain of ETV5 (P41161 whole entry): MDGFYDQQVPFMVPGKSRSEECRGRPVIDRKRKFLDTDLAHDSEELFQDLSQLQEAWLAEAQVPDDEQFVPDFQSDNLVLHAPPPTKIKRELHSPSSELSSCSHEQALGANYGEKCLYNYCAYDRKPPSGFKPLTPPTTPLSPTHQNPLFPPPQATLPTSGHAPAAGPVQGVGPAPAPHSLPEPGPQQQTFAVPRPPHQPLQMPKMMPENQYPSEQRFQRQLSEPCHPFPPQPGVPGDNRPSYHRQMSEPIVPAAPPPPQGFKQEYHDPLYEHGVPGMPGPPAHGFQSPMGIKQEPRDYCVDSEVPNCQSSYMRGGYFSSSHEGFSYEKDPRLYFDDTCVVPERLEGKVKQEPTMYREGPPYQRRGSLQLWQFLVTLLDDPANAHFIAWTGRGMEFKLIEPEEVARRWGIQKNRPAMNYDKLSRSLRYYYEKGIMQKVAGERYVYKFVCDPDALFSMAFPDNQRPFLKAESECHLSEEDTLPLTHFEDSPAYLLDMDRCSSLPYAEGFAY
Summary of the method: as §1

HSF1 = HSF1 (Homo sapiens, UniProt Q00613 1-529); details: protein: recombinant; tags: N-terminal GST; chain copies: 3; dsDNA, one strand shown
Chain of HSF1 (Q00613 whole entry): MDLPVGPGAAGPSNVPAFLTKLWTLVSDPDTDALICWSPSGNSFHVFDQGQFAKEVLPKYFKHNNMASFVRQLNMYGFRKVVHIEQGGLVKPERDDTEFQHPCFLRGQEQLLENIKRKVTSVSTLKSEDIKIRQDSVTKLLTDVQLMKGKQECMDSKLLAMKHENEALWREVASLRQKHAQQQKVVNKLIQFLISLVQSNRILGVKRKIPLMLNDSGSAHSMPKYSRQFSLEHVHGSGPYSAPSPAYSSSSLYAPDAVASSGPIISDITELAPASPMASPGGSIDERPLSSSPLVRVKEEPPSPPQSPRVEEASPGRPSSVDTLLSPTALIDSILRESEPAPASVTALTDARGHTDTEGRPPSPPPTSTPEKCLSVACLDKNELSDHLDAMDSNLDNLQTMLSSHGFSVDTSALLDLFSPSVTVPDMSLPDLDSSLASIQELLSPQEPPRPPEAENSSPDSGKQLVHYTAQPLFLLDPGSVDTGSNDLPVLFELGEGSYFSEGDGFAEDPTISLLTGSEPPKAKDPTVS
Summary of the method: as §1

SPIC = target: T8, SPIC (Homo sapiens, UniProt Q8N5J4 1-248); details: protein: recombinant; tags: N-terminal GST; dsDNA, one strand shown
T8 sequence: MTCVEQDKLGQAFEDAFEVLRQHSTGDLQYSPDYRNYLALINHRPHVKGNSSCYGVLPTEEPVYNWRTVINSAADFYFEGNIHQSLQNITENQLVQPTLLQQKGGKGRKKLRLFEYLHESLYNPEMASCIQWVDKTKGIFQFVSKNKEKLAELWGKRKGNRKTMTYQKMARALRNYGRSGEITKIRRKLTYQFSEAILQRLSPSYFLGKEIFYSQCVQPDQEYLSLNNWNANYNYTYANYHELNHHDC
Summary of the method: as §1

ELF4 = ELF4 (Homo sapiens, UniProt Q99607 1-663); details: protein: recombinant; tags: N-terminal GST; dsDNA, one strand shown
Chain of ELF4 (Q99607 whole entry): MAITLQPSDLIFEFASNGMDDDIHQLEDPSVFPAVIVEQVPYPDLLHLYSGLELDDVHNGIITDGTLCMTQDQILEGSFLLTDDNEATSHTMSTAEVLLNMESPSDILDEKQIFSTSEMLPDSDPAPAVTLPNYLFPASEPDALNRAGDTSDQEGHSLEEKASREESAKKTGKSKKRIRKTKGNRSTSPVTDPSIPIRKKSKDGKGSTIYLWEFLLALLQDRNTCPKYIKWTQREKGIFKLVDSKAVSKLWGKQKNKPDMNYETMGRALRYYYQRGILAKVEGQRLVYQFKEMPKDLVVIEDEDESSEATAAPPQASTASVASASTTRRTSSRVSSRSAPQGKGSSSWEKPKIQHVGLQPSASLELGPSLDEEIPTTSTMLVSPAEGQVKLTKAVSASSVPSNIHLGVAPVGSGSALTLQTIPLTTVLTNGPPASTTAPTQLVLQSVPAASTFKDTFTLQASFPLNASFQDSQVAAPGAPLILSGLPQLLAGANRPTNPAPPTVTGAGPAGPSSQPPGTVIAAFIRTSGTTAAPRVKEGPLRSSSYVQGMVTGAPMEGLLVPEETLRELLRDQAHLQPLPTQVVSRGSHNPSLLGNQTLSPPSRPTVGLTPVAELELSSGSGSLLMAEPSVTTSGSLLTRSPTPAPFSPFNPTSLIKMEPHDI
Summary of the method: as §1

ELK4 = target: T9, ELK4 (Homo sapiens, UniProt P28324-2 1-405); details: protein: recombinant; tags: N-terminal GST; dsDNA, one strand shown
T9 sequence: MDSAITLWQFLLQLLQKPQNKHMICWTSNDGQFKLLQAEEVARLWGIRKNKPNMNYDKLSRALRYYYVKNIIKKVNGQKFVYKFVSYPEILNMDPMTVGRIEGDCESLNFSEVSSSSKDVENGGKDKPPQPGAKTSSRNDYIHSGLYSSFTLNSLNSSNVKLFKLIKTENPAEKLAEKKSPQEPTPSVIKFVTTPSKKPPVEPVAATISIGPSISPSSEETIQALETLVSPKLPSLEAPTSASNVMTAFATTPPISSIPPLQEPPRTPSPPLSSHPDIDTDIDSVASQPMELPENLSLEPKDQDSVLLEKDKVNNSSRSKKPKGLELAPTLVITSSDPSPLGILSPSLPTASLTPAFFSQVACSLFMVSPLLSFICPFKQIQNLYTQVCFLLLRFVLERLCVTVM
Summary of the method: as §1

ETV2 = target: T10, ETV2 (Homo sapiens, UniProt O00321 1-342); details: protein: recombinant; tags: N-terminal GST; dsDNA, one strand shown
T10 sequence: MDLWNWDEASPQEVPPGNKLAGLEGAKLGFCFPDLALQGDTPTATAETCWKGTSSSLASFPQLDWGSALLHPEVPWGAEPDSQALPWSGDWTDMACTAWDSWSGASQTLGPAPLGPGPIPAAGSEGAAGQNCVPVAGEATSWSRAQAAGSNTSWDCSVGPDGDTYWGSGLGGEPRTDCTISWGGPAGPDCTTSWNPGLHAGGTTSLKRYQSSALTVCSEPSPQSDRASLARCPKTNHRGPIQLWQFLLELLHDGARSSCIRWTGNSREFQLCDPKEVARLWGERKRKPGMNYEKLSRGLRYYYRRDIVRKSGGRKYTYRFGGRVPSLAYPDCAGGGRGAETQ
Summary of the method: as §1

CRX = CRX (Homo sapiens, UniProt O43186 1-299); details: protein: recombinant; tags: N-terminal GST; dsDNA, one strand shown
Chain of CRX (O43186 whole entry): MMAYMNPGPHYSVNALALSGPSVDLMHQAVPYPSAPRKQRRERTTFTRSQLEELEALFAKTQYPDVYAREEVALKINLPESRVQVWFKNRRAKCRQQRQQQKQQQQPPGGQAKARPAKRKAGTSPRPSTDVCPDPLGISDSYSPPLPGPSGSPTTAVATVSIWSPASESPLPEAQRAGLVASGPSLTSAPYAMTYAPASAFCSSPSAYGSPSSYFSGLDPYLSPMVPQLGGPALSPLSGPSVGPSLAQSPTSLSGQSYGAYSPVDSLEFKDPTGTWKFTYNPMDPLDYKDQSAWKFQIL
Summary of the method: as §1

ETV1 = ETV1 (Homo sapiens, UniProt P50549 1-477); details: protein: recombinant; tags: N-terminal GST; dsDNA, one strand shown
Chain of ETV1 (P50549 whole entry): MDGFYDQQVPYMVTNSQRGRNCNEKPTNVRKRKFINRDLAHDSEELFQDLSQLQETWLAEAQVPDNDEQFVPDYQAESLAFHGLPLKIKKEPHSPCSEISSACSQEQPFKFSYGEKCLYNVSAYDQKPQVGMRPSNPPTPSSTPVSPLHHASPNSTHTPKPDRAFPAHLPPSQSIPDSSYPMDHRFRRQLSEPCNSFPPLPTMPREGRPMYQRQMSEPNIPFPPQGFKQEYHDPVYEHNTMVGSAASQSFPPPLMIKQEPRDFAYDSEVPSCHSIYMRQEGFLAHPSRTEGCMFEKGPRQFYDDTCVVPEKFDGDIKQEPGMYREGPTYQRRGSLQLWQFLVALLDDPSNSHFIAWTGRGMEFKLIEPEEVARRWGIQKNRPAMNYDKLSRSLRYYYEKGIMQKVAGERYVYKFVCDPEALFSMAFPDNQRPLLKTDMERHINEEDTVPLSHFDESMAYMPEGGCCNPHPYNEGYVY
Summary of the method: as §1

For TTTCGC, the binding signal (FLI1) was 1.11 fold enrichment (6-mer frequency, TF over GST control), the binding signal (ELK1) was 1.12 fold enrichment (6-mer frequency, TF over GST control) and the binding signal (GABPA) was 1.06 fold enrichment (6-mer frequency, TF over GST control). For the same sequence, the binding signal (ERG) was 1.02 fold enrichment (6-mer frequency, TF over GST control), the binding signal (ELF1) was 1.13 fold enrichment (6-mer frequency, TF over GST control) and the binding signal (EHF) was 1.2 fold enrichment (6-mer frequency, TF over GST control). For the same sequence, the binding signal (SPI1) was 1.13 fold enrichment (6-mer frequency, TF over GST control), the binding signal (SPIB) was 1.2 fold enrichment (6-mer frequency, TF over GST control) and the binding signal (ELK3) was 1.14 fold enrichment (6-mer frequency, TF over GST control). For the same sequence, the binding signal (FEV) was 1.16 fold enrichment (6-mer frequency, TF over GST control), the binding signal (ETV5) was 1.08 fold enrichment (6-mer frequency, TF over GST control) and the binding signal (HSF1) was 1.32 fold enrichment (6-mer frequency, TF over GST control). The binding signal (SPIC) was 1.2 fold enrichment (6-mer frequency, TF over GST control), the binding signal (ELF4) was 1.08 fold enrichment (6-mer frequency, TF over GST control) and the binding signal (ELK4) was 1.24 fold enrichment (6-mer frequency, TF over GST control). The binding signal (ETV2) was 1.39 fold enrichment (6-mer frequency, TF over GST control), the binding signal (CRX) was 1.19 fold enrichment (6-mer frequency, TF over GST control) and the binding signal (ETV1) was 1.09 fold enrichment (6-mer frequency, TF over GST control).
